Measured values as given in article PMC4336329 (PLoS ONE, 2015).
In all, about 310,000 compounds went through this assay and about 2,200 (0.71%) showed an effect of 50% or more. The effect is printed as a negative number. Only a selection was taken, and strong results are over-represented in it overall.

Target: human ether-à-go-go-related gene (hERG) potassium channel (human, UniProt Q12809)
Test: primary screen, population patch clamp on CHO cells stably expressing hERG; higher = less effect of the substance

Chain of human ether-à-go-go-related gene (hERG) potassium channel (Q12809 whole entry, looked up): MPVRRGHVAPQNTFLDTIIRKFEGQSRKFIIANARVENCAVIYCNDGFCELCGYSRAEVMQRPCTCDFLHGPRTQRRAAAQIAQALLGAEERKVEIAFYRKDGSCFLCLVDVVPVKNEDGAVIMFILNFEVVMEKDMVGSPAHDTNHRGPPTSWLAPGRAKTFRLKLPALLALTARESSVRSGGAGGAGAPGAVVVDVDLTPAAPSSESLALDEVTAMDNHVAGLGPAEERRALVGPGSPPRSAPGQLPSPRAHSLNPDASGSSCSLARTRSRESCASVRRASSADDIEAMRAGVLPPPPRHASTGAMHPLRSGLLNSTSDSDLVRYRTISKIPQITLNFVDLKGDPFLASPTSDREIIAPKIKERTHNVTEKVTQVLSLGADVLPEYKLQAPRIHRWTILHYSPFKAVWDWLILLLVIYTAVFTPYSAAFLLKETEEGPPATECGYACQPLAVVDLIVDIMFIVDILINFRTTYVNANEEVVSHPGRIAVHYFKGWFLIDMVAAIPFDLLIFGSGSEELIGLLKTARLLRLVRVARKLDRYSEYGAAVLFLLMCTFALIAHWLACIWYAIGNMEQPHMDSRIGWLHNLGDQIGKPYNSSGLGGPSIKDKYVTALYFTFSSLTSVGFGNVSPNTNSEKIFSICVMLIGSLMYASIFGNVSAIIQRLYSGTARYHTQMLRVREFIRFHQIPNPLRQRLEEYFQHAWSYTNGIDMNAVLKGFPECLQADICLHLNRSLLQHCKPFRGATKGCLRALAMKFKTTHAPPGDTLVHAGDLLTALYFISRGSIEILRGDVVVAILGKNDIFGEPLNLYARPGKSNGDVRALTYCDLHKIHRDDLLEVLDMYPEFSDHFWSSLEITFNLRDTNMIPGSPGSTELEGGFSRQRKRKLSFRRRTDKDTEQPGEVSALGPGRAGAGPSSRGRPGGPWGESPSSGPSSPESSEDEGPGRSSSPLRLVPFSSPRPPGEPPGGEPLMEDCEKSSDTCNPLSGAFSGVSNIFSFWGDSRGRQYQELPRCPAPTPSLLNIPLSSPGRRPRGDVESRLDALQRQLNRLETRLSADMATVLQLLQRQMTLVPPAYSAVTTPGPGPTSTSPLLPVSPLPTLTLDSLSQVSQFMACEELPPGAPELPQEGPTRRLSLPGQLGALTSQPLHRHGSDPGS

| Compound | hERG current change (%, negative = inhibition) at 1uM [%] |
| --- | --- |
| Cc1cc(N2CCN(c3nc4ccccc4s3)CC2)n2ncnc2n1 | -74.9 |
| CCOc1cc(C(=O)NC(C)c2ccncc2)cc(OCC)c1OCC (stereo not shown) | -1.97 |
| COCCN(C(=O)CSc1nc2ccccc2c(=O)n1CCOC)c1c(N)n(Cc2ccccc2)c(=O)[nH]c1=O | 12.6 |
| Clc1cccc(CSc2nnc(-c3cccnc3)n2Cc2ccco2)c1 | -61 |
| Cc1ccccc1NC(=O)c1cccc2c1C(=O)N(C1CCCCC1)C2 | 15 |
| O=C(Cc1ccc([N+](=O)[O-])cc1)OCc1c(F)cccc1Cl | 14.7 |
| CCCNc1c(NS(=O)(=O)c2ccc(OC)c(OC)c2)c(=O)oc2ccccc12 | -77.2 |
| Cc1ccc(NC(=S)NNC(=O)C2CC2c2ccc(C)cc2)cc1 (stereo not shown) | -10.4 |
| COC(=O)COC(=O)c1ccc(O)cc1 | -12.9 |
| O=C(Nc1ccc(Cl)cc1)c1cncs1 | 11.3 |
| COc1ccc(/C=C2\SC(=S)N(CC(=O)NC3CCS(=O)(=O)C3)C2=O)cc1 (stereo not shown) | 17.2 |
| CCN1CCCC1CNC(=O)c1cc2cc(F)ccc2[nH]1 (stereo not shown) | -53.8 |
| CCOC(=O)c1c(NC(=O)c2ccc(N3C(=O)[C@@H]4[C@H](C3=O)[C@H]3C=C[C@@H]4C3)cc2)sc2c1CCCC2 | 4.8 |
| Cc1cc2c(cc1C)C(c1ccsc1)CC(=O)N2 (stereo not shown) | 9.06 |
| CC(C)CC(=O)Nc1nc2ccc(S(C)(=O)=O)cc2s1 | 4.38 |
| CCCCCCC(=O)Nc1ccc(Cl)cn1 | 12.1 |
| O=C(NCCc1ccccc1)c1ccc2nccnc2c1 | 20.4 |
| Cc1ccc(N2CC(C(=O)N3CCC4(CC3)CC(=O)c3ccccc3O4)CC2=O)cc1 (stereo not shown) | -47.4 |
| COC(=O)C1=C(c2cc3ccccc3o2)C[C@@H]2CC[C@H]1N2C(=O)NC1CCCCC1 | -7.33 |
| CC(=O)N(C)c1ccc(NC(=O)Nc2ccc(Cl)cc2)cc1 | 8.67 |
| CC(C)(C)c1ccc(C(=O)NCCc2ccccc2)cc1 | 6.65 |
| COc1nc(-c2ccccc2)ccc1-c1noc(COc2ccccc2)n1 | 17.7 |
| COc1ccc(CCc2nc(-c3cccs3)no2)cc1 | 5.28 |

| Compound | hERG current change (%, negative = inhibition) at 1uM [%] |
| --- | --- |
| CCN1/C(=C/c2cc[n+](C)cc2)C=Cc2cc(C)ccc21.[I-] | -55.5 |
| CC(C)C(=O)Nc1ccc2c(c1)nc(CCN1CCN(c3ccccn3)CC1)n2C | 6.24 |
| Cc1cccnc1-n1c(C)nc2ccccc2c1=O | 7.55 |
| CC(C)CN(C(=O)CN1CCN(S(=O)(=O)c2ccccc2)CC1)c1c(N)n(CC(C)C)c(=O)[nH]c1=O | -2.18 |
| CCN(CC)C(=O)CN1C(=O)COCC1=O | 5.42 |
| COc1ccc(CCNC(=O)c2cc(C)oc2C)cc1 | 10.3 |
| CC1CCC(C(C)C)C(OC(=O)C[n+]2cc(-c3ccc(Cl)cc3)n3c2CCC3)C1.[Cl-] (stereo not shown) | -25.6 |
| Cc1nc2c(n1C1CCCCC1)C(=O)c1ccccc1C2=O | 19.1 |
| CN(Cc1cnn(C)c1)C(=O)c1ccc(OC2CCN(CCc3ccccc3)CC2)cc1 | -8.79 |
| COc1ccc(N(C(=O)c2ccc(Cl)cc2)C2=CC3CCC(C2)N3C)cc1.Cl (stereo not shown) | -76.1 |
| CC(=O)Nc1ccc2c(c1)N(C(=O)CN(C)C)c1ccccc1CC2 | 9.16 |
| COc1cc(/C=c2\sc3n(c2=O)CCCN=3)ccc1O | 13.5 |
| COc1ccc(Nc2nnc(Cc3ccccc3)c(=O)[nH]2)c(OC)c1 | 8.03 |
| COc1ccc(N2CCN(C(=O)CSc3ccc([N+](=O)[O-])cc3)CC2)cc1 | -85.1 |
| Cc1cccc(Nc2nc(N)nc(CN3CCN(Cc4ccc5c(c4)OCO5)CC3)n2)c1 | -74.3 |
| CCC(=O)c1ccc(OCC(O)CNCCc2ccc(Cl)cc2)cc1 (stereo not shown) | -69.9 |
| COC(=O)c1cc(S(=O)(=O)NCC2CCN(Cc3cc(C)ccc3C)CC2)c[nH]1 | 2.48 |
| CCOc1ccc(OCCN2CCCCC2)cc1.O=C(O)C(=O)O | -4.9 |
| C=CC[n+]1c(/C=C2\C=Cc3cc(C)ccc3N2CC)ccc2ccccc21.[Br-] | -92.1 |
| COc1cc(S(=O)(=O)N2CCOCC2)ccc1NC(=O)c1cc2c(s1)CCC2 | 3.78 |
| O=S(=O)(c1ccccc1)N1CCN(Cc2ccc(Cl)cc2)CC1 | -2.04 |
| Cc1ccc(NC(=O)COC(=O)Cn2cnc3c2c(=O)n(C)c(=O)n3C)c(Cl)c1 | 13.3 |
| CNC(=S)NNC(=O)c1ccccc1Br | 15.2 |
